Pf Dd2 growth – inhibitors of Plasmodium falciparum Dd2 growth; Potency, µM (titrated, usually from 28.9 µM), for the others: top-dose activity, negative = inhibition, hits mostly inhibitors; P. falciparum Dd2 growth, SYBR Green, 72 h; AID 1347417; actives 4.3% (n = 120,000); active means well fitted inhibition curve with a large enough effect;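 further: plate controls were DMSO vehicle for no effect and reference drug for full effect; nearly all actives have a fitted effect of over 65% in size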
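Readout: SYBR Green fluorescence, 485 nm excitation, 535 nm emission, after ~16 h lysis at 37C. Before that, Dd2-infected red cells (2.5% hematocrit) grew 72 h with compound, 29 uM top final concentration.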
* = called active by the depositor; i = inactive; [ ] = another dose, or the depositor's remark. The sample as a whole holds a higher share of hits than the screen did. Potency means the concentration at half of the fitted maximal effect.

SMILES | Pf Dd2 growth
COc1ccc(-c2nc3c(c(SCC(=O)Nc4cc(C)cc(C)c4)n2)Cc2c(CO)cnc(C)c2O3)cc1 | 49%
Cc1ccc(CNC(=O)c2ccc(-c3ccc(N4CCCCC4)nc3)cc2)o1 | -11%
CCOc1ccc(S(=O)(=O)c2c(C(=O)c3ccc(CC)cc3)cnc3ccc(C)cc23)cc1 | i
Cc1ccc(CN2CCCCC23Cc2ccccc2CNC3=O)cc1C (stereo not given) | 7.9µM*
NC1CCCN(Cc2ccccc2F)C1 (stereo not given) | -20%
COc1cc(C(=O)N2C3CCCC2CC(=O)C3)nc2ccccc12 | -5%[44.1 µM]
COc1ccc(CCN2CC(C(=O)NCCc3ccc(C)cc3)CC2=O)cc1OC (stereo not given) | 24%
CC(C)OCCCNc1ncnc2sc3c(c12)CCCC3 | i
O=S(=O)(c1ccc(F)cc1)N1CCC(c2noc(C3CC3)n2)C1 (stereo not given) | 23%[5.79 µM]
Cc1cnc(C(=O)N2C[C@H]3OC(=O)N(CCc4cccc(Cl)c4)[C@H]3C2)[nH]1 | -8%
COc1ccc(CN(Cc2ccco2)c2cnc(S(C)(=O)=O)nc2C(=O)Nc2ccc(C)c(Cl)c2)cc1 | 10µM*
Cc1ccc(CN2C(=O)c3ccccc3Sc3ccc(C(=O)NCCCN4CCOCC4)cc32)cc1 | i
O=C(C1CCCCC(=O)N1Cc1ccccc1)N1CCCC1 (stereo not given) | 43%
CCc1cccc(NC(=O)c2c(C)oc3nc(C)nc(N4CCCC4)c23)c1 | -9%
Cn1nc(C(=O)N2CCC3(CCCN(C4CCOCC4)C3=O)C2)ccc1=O (stereo not given) | 4%
CCc1nc2c(c(-c3ccc(Cl)cc3)n1)CN(Cc1ccc(OC(F)(F)F)cc1)CC2 | 8.9µM*
CCN(CC)S(=O)(=O)c1ccc(OC)c(NC(=O)c2sc3ccccc3c2Cl)c1 | 29%
Cc1ccc(-n2ncc(C(=O)NCCN3CCC(Cc4ccccc4)CC3)c2C2CCN(C(=O)OC(C)(C)C)CC2)cc1 | 3.2µM*
Cc1nn(-c2ccccc2[N+](=O)[O-])c(C)c1[C@@H]1C=C[C@@H](NCc2ccco2)C1 | 11µM*
COC1CCN(C(=O)c2cnc3c(c2)N(C(=O)CCc2ccccc2)CCC3)CC1 | -23%[44.1 µM]
NCCc1n[nH]c(=O)n1-c1ccc2c(c1)OCO2 | -5%
O=C(c1cc(F)ccc1Cl)N1CCN(C(=O)c2nnn3c2COC(c2ccccc2)C3)CC1 (stereo not given) | -21%
COc1ccc(CN2CCNc3cnc(Nc4cccnc4)cc3C2)cc1O | 1%[44.1 µM]
CN1C(=O)C(CC(=O)N2CC(O)C2)(Cc2ccccc2)c2ccccc21 (stereo not given) | -8%
O=C(O)c1cncc(-c2cccc(CN3CCOCC3)c2)n1 | -16%
SMILES | Pf Dd2 growth
Cn1cc(C(=O)N2CCCCCCNC(=O)[C@@H]3C[C@@H](c4nc(Cc5ccccc5)no4)C[C@@H]32)cn1 | -2%
CCC(C)Cc1nccc(C2(c3ccccc3Cl)CCNCC2)n1 (stereo not given) | 4.5µM*
CN(Cc1cccc(CCN)c1)Cc1cnn(-c2ccc(F)cc2)c1 | 10µM*
COC[C@@H]1CN(Cc2ccc(Br)o2)C[C@H]1C(=O)NC1CC1 | 1%
COc1ccccc1CN1CC(c2noc(C3CCCCC3)n2)CC1=O (stereo not given) | i
Cc1ccc(-c2nnc(Nc3cccc(Cl)c3)c3ccccc23)cc1S(=O)(=O)N1CCN(C)CC1 | -5%
C[C@@H](NCC1CCCCC1)c1onc(-c2ccc(F)cc2)c1C(=O)O | -22%[44.1 µM]
O=C([C@H]1C[C@H](Oc2ccccc2)CN1C(=O)Cc1cccc(F)c1)N1CCOCC1 | -5%
Cc1cc(C)c2c(C)c(C(=O)N3CCC(c4nc5ccccc5s4)CC3)oc2c1 | 8.9µM*
Cc1ccc(NC(=O)Cn2c(-c3ccc(F)cc3)nc(C)c(CCO)c2=O)cc1 | -5%
O=[N+]([O-])c1cccc(-c2noc([C@@H]3Cc4nc[nH]c4CN3Cc3cccs3)n2)c1 | -16%[44.1 µM]
COc1ccc(Nc2cc(C(=O)NCCCN(C)C3CCCCC3)c3ccccc3n2)cc1 | 5.6µM*
O=C(COc1ccc(F)cc1)N1CCCC(c2noc(COc3ccccc3)n2)C1 (stereo not given) | 6.3µM*
CC(=O)N1CC2(CCN(Cc3cccc(C(N)=O)c3)C2)Cc2ccccc21 (stereo not given) | -18%
O=C(Nc1cccc(C(F)(F)F)c1)c1cnn(-c2cccc(F)c2)c1C1CCNCC1 | 11µM*
COCCNC(=O)[C@H]1C[C@H](Oc2cccnc2)CN1C(=O)Cc1ccccc1 | 11%
COc1ccc(CNC(=O)Cn2c(C)cc3nc4n(c(=O)c32)CCCCC4)cc1OC | i
Cc1ccc(/C=C/c2onc(C)c2S(=O)(=O)N2CCC(C(=O)Nc3cc(C)ccc3C)CC2)cc1 | 11%
Cc1[nH]c(-c2ccccc2)nc1C(=O)N1CCN(c2ccccc2C#N)C(=O)C1 | -14%
Cc1ccc(NC(=O)N2CCC(CCNC(=O)CCC3CCCC3)CC2)cc1F | -17%
CN(Cc1ccccc1)c1ncccc1CNC(=O)c1ccnn1C | -12%
CC(=O)N1CCC(N2CC3CC(C2)[C@H]2CCCC(=O)N2C3)CC1 (stereo not given in full) | -23%
COC1C(=O)N(CC2CC2)C12CCN(C(=O)c1ccc(C)s1)CC2 (stereo not given) | 3%
CCN1CCN(C(=O)Cc2cccn2-c2ccc(F)cc2)CC1 | -26%
C#CCN(C)C[C@@H]1C=C(C)[C@H](Cc2nnc(-c3ccc(C)cc3)o2)C[C@H]1C(C)C | -11%[44.1 µM]
SMILES | Pf Dd2 growth
CCN1C(=O)CCN(S(=O)(=O)c2ccccc2)CC12CCOCC2 | 22%
COc1ccc(CN2CC(CNc3ccccc3)C3(C2)CN(c2ccccc2)C3)cc1O (stereo not given) | 3.5µM*
O=C(c1ccc(Cl)cc1)N1CC2(CCN(Cc3cccnc3)C2)Cc2ccccc21 (stereo not given) | 8.9µM*
Cc1noc(C)c1[S+](=O)([O-])N1CCn2cc(C(=O)Nc3ccc(Cl)cc3Cl)nc2C1 | 1%
COc1ccc(C2=CC(c3ccc(N(C)C)cc3)n3nnnc3N2)cc1 (stereo not given) | 83%
CC1(C)[C@H](Cc2cc(CCO)on2)C[C@@H]1NC(=O)C1CCC1 | 6%[44.1 µM]
NC(=O)C1CCN(C(=O)[C@H]2C[C@@H](O)[C@H](O)[C@@H]3N=C(Nc4ccc(F)cc4)S[C@@H]32)CC1 | 25%
CCCC(=O)N1CCC(Oc2ccc3c(cnn3CCC(=O)O)c2)CC1 | i
COc1ccc(-c2ccccc2)cc1N1C(=O)[C@@H]2C[C@H]1CN2C(=O)[C@@H](C)O | -2%
COCCNC(=O)[C@@H]1CCC[C@@H](NC(=O)c2ccc(Cl)cc2)CN(C)C(=O)C1 | -22%[44.1 µM]
CS(=O)(=O)N1CCC(OC2CCN(C(=O)Nc3cccc(Cl)c3F)CC2)CC1 | i
O=C(Cc1cccc(F)c1)N1CCC[C@H]1c1nc(-c2ccc(F)cc2)no1 | 30%
CN(CC1CC1)C1CCc2ccccc21 (stereo not given) | -12%[44.1 µM]
Cc1noc(C)c1S(=O)(=O)NCCc1ncc(C)n1C1CC1 | -3%
Cc1ccc(=O)n(CC(=O)N[C@H]2CN(S(C)(=O)=O)C[C@@H]2C(C)C)n1 | 5%
CCCCOc1ccc(C(=O)N2CCN(CCc3ccccn3)CC2)cc1 | 48%
Cc1nn(-c2ccc(C(C)(C)C)cc2)c(C)c1[C@@H]1C=C[C@@H](NC(=O)CCC(=O)O)C1 | -18%[44.1 µM]
N[C@H]1CCN2C(=O)c3cc(-c4ccc(Cl)cc4)ccc3NC(=O)[C@@H]2C1 | i
CCOC(=O)c1ccc(N2C(=O)c3n[nH]c(-c4cccs4)c3C2c2ccc(O)c(OC)c2)cc1 (stereo not given) | 53%

Screens (PubChem)
